Assay [1] can be described thus: NCI Yeast Anticancer Drug Screen. Data for the rad50 strain (AID 155).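 Note: 0% = growth of vehicle-only cultures of the same strain.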 The conditions noted are these: S. cerevisiae rad50 strain growth inhibition; at 50.0 µM; hits give high values. Summed up: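 Inhibition values express reduced yeast growth in compound-treated cultures relative to vehicle-treated controls.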
Assay [2] can be described thus: NCI Yeast Anticancer Drug Screen. Data for the mec2-1 strain (AID 157). The conditions noted are these: S. cerevisiae mec2-1 strain, at 50.0 µM, hits give high values. Put shortly:
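Mutant yeast (mec2-1) grown with compound; growth inhibition relative to vehicle control reported.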

The nature of assay [3]: NCI Yeast Anticancer Drug Screen. Data for the sgs1 mgt1 strain (AID 161).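 Note: 0% = growth of cultures given vehicle only.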 The conditions noted are these: S. cerevisiae sgs1 mgt1 strain, at 50.0 µM, hits give high values. Summed up: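 Percent growth inhibition was derived by comparing compound-exposed mutant yeast with vehicle-exposed cultures. The strain carries alterations in DNA damage repair.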
A short description of assay [4]: NCI Yeast Anticancer Drug Screen. Data for the cln2 rad14 strain (AID 165).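 Note: 0% = growth equal to vehicle treated cultures.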 The conditions noted are these: S. cerevisiae cln2 rad14 strain, at 50.0 µM, hits give high values. Summed up:
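Readout is yeast growth inhibition versus vehicle-treated controls, using a strain with cln2 and rad14 alterations exposed to compound.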

Assay [5] is described as follows: NCI Yeast Anticancer Drug Screen. Data for the bub3 strain (AID 167). The conditions noted are these: S. cerevisiae bub3 mutant strain, at 50.0 µM, hits give high values. Summed up:
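Steps: expose the mutant yeast strain to compound; grow alongside vehicle-treated cultures; measure growth; express inhibition against the vehicle cultures.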

A short description of assay [6]: NCI Yeast Anticancer Drug Screen. Data for the mlh1 rad18 strain (AID 175). The conditions noted are these: S. cerevisiae mlh1 rad18 strain growth inhibition; at 50.0 µM; hits give high values. Summed up: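 Genetically defined yeast (DNA repair-deficient) exposed to compounds; growth inhibition determined relative to vehicle.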

About 79,000 compounds went through this panel and 15% of them were active in at least one assay; those are over-represented in the sample as a whole. Unmarked numbers belong to inactive results. The source made the active and inactive calls. Cut-off read from the data, not from the text of the source: active = growth inhibition above about 70%; inactive = the rest.

Regarding `Cc1cccc(C)c1NC(=O)Nc1cccc(O)c1`, the growth inhibition in assay [1] is -1.4%; in assay [2], 34.8%; in assay [3] it was 13.5%; in assay [4], -4.4%; in assay [5], 37.6%; in assay [6] it was 26.4%.
In the case of `COC(=O)CCC1CCC(CC2CCC(CCC(=O)OC)CC2)CC1` (configuration not stated), the growth inhibition in assay [1] was -20.1%; in assay [2], -6.95%; in assay [3] it was -6.65%; in assay [4] it was -26%; in assay [5] it was -9.7%; in assay [6], -4.25%.
As for `CC(c1ccccc1)c1ccc2ccccc2c1C(=O)O` (configuration not stated), the growth inhibition is 39.8% in assay [1]; 43.2% in assay [2]; 42.6% in assay [3]; 82% (active) in assay [4]; 29.6% in assay [5]; 64.8% in assay [6].
For the compound `CCOCCOCCOCOCCOCCOCC`, the growth inhibition was 17.2% in assay [1]; -25.2% in assay [2]; 8.4% in assay [3]; 7.25% in assay [4]; 25.9% in assay [5]; -4% in assay [6].
For `O=C(O)Cn1c(=O)n(CC(=O)O)c2ccccc21`, the growth inhibition in assay [1] was 6.85%; in assay [2], -4.95%; in assay [3] it was -4.2%; in assay [4], -10%; in assay [5] it was 3.25%; in assay [6], -7.65%.
For `CCC(=O)C(CC)c1ccc(OC)cc1OC` (configuration not stated), the growth inhibition in assay [1] is -1.75%; in assay [2], -31.4%; in assay [3], -6.15%; in assay [4] it was 3.85%; in assay [5] it was 7.3%; in assay [6], 15.6%.
Take `Cc1cc(C)c2c(c1)CC(C)(C)C(=O)OC2=O`: the growth inhibition was -16.2% in assay [1]; -23.9% in assay [2]; -9.65% in assay [3]; 2.4% in assay [4]; -10.3% in assay [5]; -11.2% in assay [6].
Consider `CCOC(=O)C(=CN1CCCCCC1)C(=O)OCC`, for which the growth inhibition is 19.8% in assay [1]; 13.2% in assay [2]; 13.2% in assay [3]; 6.1% in assay [4]; -0.25% in assay [5]; 32.5% in assay [6].
With `COc1ccc(-c2c(C#N)c(O)n(NS(=O)(=O)c3ccc(C)cc3)c(=O)c2C#N)cc1`, the growth inhibition in assay [1] is 12.1%; in assay [2] it was 37%; in assay [3], 33%; in assay [4], 20.8%; in assay [5] it was 28.5%; in assay [6], 37.5%.
As to `CC(=O)c1cccc2c(C(C)=O)cccc12`, the growth inhibition in assay [1] was 5.45%; in assay [2], -5.2%; in assay [3], 14.8%; in assay [4] it was -20.1%; in assay [5] it was 3.4%; in assay [6] it was -15.1%.
As for `C=CCNC(=S)N/C=C(\C#N)c1nc2ccccc2s1`, the growth inhibition in assay [1] is 0.3%; in assay [2], -6.3%; in assay [3], -15%; in assay [4], 32.4%; in assay [5], -4.35%; in assay [6], 31.3%.
`O=C(NCCCl)NC(Cc1ccccc1)Cc1ccccc1`: the growth inhibition was 6.65% in assay [1]; 10.7% in assay [2]; 15% in assay [3]; 53.7% in assay [4]; 2.1% in assay [5]; 31.4% in assay [6].
On to `CCC(C)(O)CCc1ccccc1` (configuration not stated), for which the growth inhibition is -17.5% in assay [1]; -42.6% in assay [2]; -64.2% in assay [3]; 2.55% in assay [4]; -36.3% in assay [5]; -5% in assay [6].
As for `CC1CCCC(=O)CCC1`, the growth inhibition was 2.9% in assay [1]; -4.6% in assay [2]; -9.05% in assay [3]; 7.15% in assay [4]; 10.8% in assay [5]; 2.55% in assay [6].
For the compound `C=CCC(O)c1ccc(OC)c(OC)c1` (configuration not stated), the growth inhibition in assay [1] is 2.55%; in assay [2], -3.3%; in assay [3] it was -6.3%; in assay [4], -19.1%; in assay [5], 3.4%; in assay [6], 0.55%.
Turning to `COc1ccc(Cc2cc3c(cc2OC(C)=O)OCO3)cc1`, the growth inhibition in assay [1] is -4.2%; in assay [2], -10.3%; in assay [3], -5.75%; in assay [4] it was 8.9%; in assay [5], 38.2%; in assay [6], 7.25%.
For `Cc1cc([N+](C)(C)C)c(C(C)C)cc1O`, the growth inhibition in assay [1] was -0.45%; in assay [2], 5.7%; in assay [3] it was 6.25%; in assay [4] it was 9.55%; in assay [5], 11%; in assay [6] it was 0.25%.
As for `COC(=S)OC1CC(n2cnc3c(N)ncnc32)OC1CO[Si](C)(C)C(C)(C)C` (configuration not stated), the growth inhibition in assay [1] was -10.2%; in assay [2], -8.25%; in assay [3] it was 2.55%; in assay [4], -1.2%; in assay [5] it was 11.1%; in assay [6], 4.9%.
With `COc1ccc(/C(=N/NC(=O)NN)C(c2ccc(OC)cc2)C2(O)CNc3c(Cl)cc(Cl)cc32)cc1` (configuration not stated), the growth inhibition in assay [1] is 1.75%; in assay [2], 14.4%; in assay [3] it was -9.15%; in assay [4] it was -16.4%; in assay [5] it was 16.4%; in assay [6], 12.7%.
As for `CCCC(=O)OCC1OC(n2cc(F)c(=O)[nH]c2=O)CC1O` (configuration not stated), the growth inhibition in assay [1] was 14.2%; in assay [2], -4.2%; in assay [3], 5.65%; in assay [4], 9.7%; in assay [5] it was 6.65%; in assay [6], -27.4%.
`Cc1ccc(N2C(=O)ON(c3ccccc3)C2c2ccccc2)cc1` (configuration not stated): the growth inhibition was 3.6% in assay [1]; -5.8% in assay [2]; -4.45% in assay [3]; 5.9% in assay [4]; 12.4% in assay [5]; -15.9% in assay [6].
Regarding `CCSC1OC(C(COC(C)=O)OC(C)=O)C(OC(C)=O)C1NC(=O)OCc1ccccc1` (configuration not stated), the growth inhibition is -0.05% in assay [1]; 5.75% in assay [2]; -4.5% in assay [3]; 7.2% in assay [4]; 1% in assay [5]; -18.1% in assay [6].
Consider `COc1ccc2cc3[n+](cc2c1O)CCc1cc2c(cc1-3)OCO2`, for which the growth inhibition in assay [1] is 6.75%; in assay [2] it was -22.8%; in assay [3], 19%; in assay [4] it was 20.6%; in assay [5], 22.2%; in assay [6] it was 22.9%.
For the compound `CNC(=O)n1cnc(N)n1` (tested in a mixture with another compound), the growth inhibition in assay [1] is -13.2%; in assay [2], 8.2%; in assay [3], 16.7%; in assay [4], -25.3%; in assay [5], -10.9%; in assay [6], 13%.
In the case of `CCSCCCCSCC`, the growth inhibition is -2.85% in assay [1]; -34.4% in assay [2]; -15.7% in assay [3]; 3.35% in assay [4]; 6.3% in assay [5]; -2.2% in assay [6].
For the compound `CCCCCCCCCCCCCCC1CC(=O)OC1=O` (configuration not stated), the growth inhibition is -22.6% in assay [1]; -30.1% in assay [2]; -9.55% in assay [3]; 0.5% in assay [4]; -10.8% in assay [5]; -31.8% in assay [6].
Take `Cc1ccc(NC(=S)NCC2CCCO2)cc1C` (configuration not stated): the growth inhibition in assay [1] was 9%; in assay [2], 7.2%; in assay [3], 10.6%; in assay [4], 8.85%; in assay [5], 19.4%; in assay [6], 14.7%.
`CN(C)NC(=O)Nc1ccc2ccccc2c1`: the growth inhibition was -39.4% in assay [1]; -30.7% in assay [2]; -8.55% in assay [3]; -41% in assay [4]; -24.2% in assay [5]; -24.4% in assay [6].
Take `CN(c1ccccc1)c1cc2nc3ccccc3nc2cc1O`: the growth inhibition was 15.3% in assay [1]; 17.4% in assay [2]; 4.3% in assay [3]; 14.3% in assay [4]; 2% in assay [5]; -1.6% in assay [6].
As to `COC(=O)C(Cc1ccccc1)NC(=O)C1CSC(C)(C)N1C=O` (configuration not stated), the growth inhibition is 3.25% in assay [1]; 16.4% in assay [2]; 21.6% in assay [3]; 3.05% in assay [4]; 22.8% in assay [5]; -20.4% in assay [6].
As for `CCN(CC)CCOC(=O)c1ccc(N)c2ccccc12`, the growth inhibition was -3.8% in assay [1]; 12.2% in assay [2]; -14.3% in assay [3]; -22.4% in assay [4]; 5.5% in assay [5]; 6.85% in assay [6].
Regarding `Cc1no[n+]([O-])c1NC(=O)OCc1ccccc1`, the growth inhibition in assay [1] is -1.8%; in assay [2], -11%; in assay [3], -2.6%; in assay [4] it was -37.8%; in assay [5] it was -15.3%; in assay [6], 6.9%.
For the compound `CCCCC(=CC(C)(C)C)CCCC`, the growth inhibition in assay [1] was 22.9%; in assay [2], -2.4%; in assay [3], -7.7%; in assay [4] it was 7.95%; in assay [5], 20.6%; in assay [6], 14.5%.
As to `CCCCN(CCCC)CC(O)c1cc(OC)c2cc(Cl)cc(Cl)c2n1` (configuration not stated), the growth inhibition is 99.5% (active) in assay [1]; 99.8% (active) in assay [2]; 99.8% (active) in assay [3]; 99.3% (active) in assay [4]; 99.2% (active) in assay [5]; 99.7% (active) in assay [6].
For `CCOC(=O)/C=C/c1ccc(F)cc1`, the growth inhibition was 27.6% in assay [1]; 2% in assay [2]; 18.1% in assay [3]; 11.2% in assay [4]; 20.8% in assay [5]; 10.9% in assay [6].
`CCOC(=O)/C(=C\c1cc(C)c(OC(C)=O)c(OC)c1)NC(=O)c1ccccc1`: the growth inhibition in assay [1] is -17.1%; in assay [2] it was -15.2%; in assay [3], -11.1%; in assay [4], 0.1%; in assay [5], -3.45%; in assay [6] it was -4.25%.
As to `CCOC(=O)c1cn(CC)c2cc3c(cc2c1=O)SCS3`, the growth inhibition was -37.3% in assay [1]; -18.9% in assay [2]; -16.6% in assay [3]; 29.9% in assay [4]; 19.4% in assay [5]; 41% in assay [6].

These data come from PubChem BioAssay (NCI).
